High-throughput results from PubChem.
Only some compounds are listed: those with a hit (about 6% of all), similar ones and a draw of the others.
D1 PAM: enhances dopamine response at the human D1 receptor; P21728; potentiation, % at 10 µM; hit rate 0.036% among 360,000; HEK293 TREx D1 cells, calcium flux, dopamine EC20 potentiation; in the data active means potentiation above about 30%; further: 0% is about no effect
DRD3 agonist: D3 dopamine receptor (human) agonism | hit rate 0.58% among 410,000 | max activation, % | P35462 | D3R DiscoveRx beta-arrestin cells, luminescence, 90 min; in the data active means max activation above about 30%; further: 0% is about no effect
Target sequence (P35462 whole entry, looked up): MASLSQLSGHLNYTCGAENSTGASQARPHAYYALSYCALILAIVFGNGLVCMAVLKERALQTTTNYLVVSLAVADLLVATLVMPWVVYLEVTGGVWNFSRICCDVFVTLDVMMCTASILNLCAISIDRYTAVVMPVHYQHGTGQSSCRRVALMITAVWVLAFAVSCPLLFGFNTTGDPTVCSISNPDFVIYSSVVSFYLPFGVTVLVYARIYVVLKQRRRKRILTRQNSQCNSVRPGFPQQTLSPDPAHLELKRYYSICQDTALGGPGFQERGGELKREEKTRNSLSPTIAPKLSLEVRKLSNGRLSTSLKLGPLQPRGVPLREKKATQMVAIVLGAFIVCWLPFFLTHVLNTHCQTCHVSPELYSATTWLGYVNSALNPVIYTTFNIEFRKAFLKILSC
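Agonist-mode cell screen: cells plated at 1500/well and incubated overnight at 37 °C, then exposed to library compounds for 90 min at 37 °C. Detection reagent was added for 30–60 min at room temperature, and luminescence was read.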
D1 antag: antagonists of human D1 dopamine receptor; activity change, negative = inhibition, % at 10 µM; P21728; HEK293 TREx D1 cells, calcium flux, dopamine EC80; stronger effect = lower value; hit rate 3.2% among 360,000; in the data active means activity change below about -30%; further: on the % scale 0 is the no-effect control and ±100 the full control effect
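Inducible Hek293 Trex D1 cells (tetracycline, overnight, 30 C). Calcium dye 30–90 min RT. Antagonist mode: EC80 dopamine added after 180 s compound read.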
DRD3 antagonist: antagonists of human D3 dopamine receptor. P35462. D3R cells, DiscoveRx beta-arrestin luminescence, antagonist mode; stronger effect = lower value. max response, negative = inhibition, %. hit rate 2.5% among 360,000. AID 652054; in the data active means max response below about -50%; inconclusive means no clear call, values can overlap the other calls; further: on the % scale 0 is the no-effect control and ±100 the full control effect
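Cells expressing the human receptor were seeded at 1500 cells/well, incubated overnight at 37 degrees C in 5% CO2, then exposed to library compounds with dopamine controls for 90 minutes at 37 degrees C before luminescent detection.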
D1 agonist: agonists of human D1 dopamine receptor | P21728 | HEK293 T-REx D1 cells, calcium flux, agonist mode | activation, % at 2 µM | hit rate 1% among 360,000 | AID 504660; in the data active means activation above about 30%; further: 0% is about no effect
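Tetracycline-induced HEK293 TREx D1 cells, force-coupled to calcium signalling, were dye-loaded with a no-wash calcium kit. Compound was pin-added after a 10 s baseline. Fluorescence was read kinetically at 1 cycle/s for 180 s, with calcium rises flagged as agonism.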
The depositor's hits bear a star; ? = inconclusive; . = no result shown.

SMILES | D1 PAM | DRD3 agonist | D1 antag | DRD3 antagonist | D1 agonist
O=C(Cc1ccc(Br)cc1)N1CCN(Cc2ccccc2)CC1 | -4 | 0 | -28 | 4 | 8
CO[C@H]1[C@@H](O)C[C@H](O[C@H]2[C@@H](O)C[C@H](O[C@H]3[C@@H](O)C[C@H](O[C@H]4CC[C@@]5(C)[C@H](CC[C@@H]6[C@@H]5C[C@@H](O)[C@]5(C)[C@@H](C7=CC(=O)OC7)CC[C@]65O)C4)O[C@@H]3C)O[C@@H]2C)O[C@@H]1C | . | 10 | . | . | .
COc1ccc(Cn2c(O)c(C=NCCN3CCOCC3)c(=O)[nH]c2=O)cc1 | -4 | -7 | -37* | 0 | 1
CCOC(=O)C1(c2ccccc2)CCN(CC(=O)Nc2ccc(C)cc2)CC1 | -4 | -6 | -1 | -56* | 0
CC1(C)C(C(=O)N2CCN(c3ccc(Cl)cc3)CC2)C1(C)C | -6 | -3 | -5 | -4 | 4
CN1CCN(c2nccc3c2ncn3C)CC1 | 5 | 0 | 0 | -64* | 3
CN1CCN(c2ccc([N+](=O)[O-])c(NCc3ccco3)c2)CC1 | -6 | -9 | -31* | -75* | 0
O=C(Nc1ccc(OC(F)(F)F)cc1)c1cccn(Cc2ccccc2Cl)c1=O | 0 | 3 | -5 | . | 1
c1ccc(CNc2c3c(nc4ccccc24)CCC3)cc1 | -20 | -20 | -50* | -14 | 22
Clc1ccc(OCC#CCN2CCCCCC2)cc1 | -1 | -4 | . | -91* | 0
Cc1c(O)ccc(C(=O)CN2CC(C)OC(C)C2)c1O (stereo unspecified) | -4 | -2 | -40* | 5 | 2
C[C@]12CC[C@H]3[C@@H](CC[C@@]45O[C@@H]4C(O)=C(C#N)C[C@]35C)[C@@H]1CC[C@@H]2O | . | -1 | . | . | .
Oc1ccc(CC2CC3CCN2CC3)cc1O (stereo unspecified) | -4 | 9 | -10 | 2 | 0
O=P(Nc1ccccc1)(Oc1ccccc1)Oc1ccccc1 | 5 | 5 | 2 | 92 | 2
Cc1ccc(Cn2cccc(C(=O)Nc3ccc4c(c3)OCO4)c2=O)cc1 | 1 | -1 | . | . | 4
Cc1ccccc1CN1CCCN(Cc2ccc(Cl)cc2)S1(=O)=O | 3 | -1 | -4 | ? | 5
COP(=S)(OC)Oc1ccc(S(=O)(=O)N(C)C)cc1 | . | 5 | . | . | .
O=C(CCN1CCN(CCO)CC1)N1c2ccccc2Sc2ccc(C(F)(F)F)cc21 | -7 | -34 | -21 | -74* | 3
COc1ccccc1CCNCc1cc2c(cc1[N+](=O)[O-])OCO2 | -3 | 1 | -14 | -56* | 4
O=c1c2ccccc2nc(/C=C\c2ccc(F)cc2)n1-c1ccccc1F | -1 | 5 | -24 | . | 3
Cc1ccccc1-n1c(O)c(/C=N/Nc2nc3c(c(=O)n(C)c(=O)n3C)n2C)c(=O)[nH]c1=S | -3 | -3 | -60* | -13 | 2
CCn1c(=N)n(Cc2ccccc2F)c2ccccc21 | -2 | -1 | 11 | 16 | 7
COC(=O)[C@H]1[C@@H](OC(=O)c2ccccc2)C[C@@H]2CC[C@H]1N2C | . | -11 | . | . | .
O=c1[nH]c2ccccc2n1C1CCN(Cc2ccc(-c3nc4ccccc4nc3-c3ccccc3)cc2)CC1 | . | -16 | . | -92* | .
O=C1CC(c2ccccc2Br)c2c(c3ccccc3oc2=O)O1 (stereo unspecified) | 1 | 1 | -17 | . | 4
SMILES | D1 PAM | DRD3 agonist | D1 antag | DRD3 antagonist | D1 agonist
CCOc1cc2c(cc1OCC)-n1cccc1C(c1ccc(OC)c(O)c1)NC2 (stereo unspecified) | -2 | -9 | -23 | -22 | 96*
CN1C2CCC1C(COC(=O)c1ccccc1)C(O)C2 (stereo unspecified) | -2 | 3 | 13 | 3 | 1
CCCCCl | . | -11 | . | . | .
CC(C)(C)c1ccc(O)cc1 | . | -19 | . | . | .
Cc1ccc2c(c1)C1CN(C)CCC1N2C(=O)CCCN1C(=O)c2cccc3cccc(c23)C1=O (stereo unspecified) | -16 | -9 | -49* | 2 | 1
CN(C)C1(CNC(=O)Nc2ccc(Cl)c(Cl)c2)CCCCC1 | -9 | -27 | -7 | -55* | 32*
CCOc1ccc(CN(CCc2ccc3c(c2)OCO3)Cc2ccc(CC)cc2)cc1 | -1 | -46 | 4 | . | 3
C[C@@H]1C[C@H]2OC(=O)C3(CO3)[C@H]2[C@H](O)[C@]2(C)C(=O)C3OC3[C@@H]12 (stereo partly specified) | 2 | . | -20 | . | 2
Cc1ccc(C(=O)N[C@@H](C)CN2C3=NC[C@H](Cc4ccccc4)N3C[C@H]2Cc2ccc(O)cc2)cc1Br | -12 | -23 | -65* | -27 | 0
COc1ccc(OCC#CCN2CCC(C)CC2)cc1 | -7 | -29 | 0 | ? | 5
Cn1c(O)c(/C=C/C=Nc2ccccc2)c(=O)n(C)c1=O | 7 | 3 | 7 | 4 | 23
